Assay [1] can be described thus: binders of probe aFSTL3 on microarray, primary screen, stem cell growth factor project, biochemical, small-molecule microarray, fluorescence 635/667 (AID 1064).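 Also: measures binding of the biotinylated anti-FSTL3 antibody to printed compounds.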 Particulars: higher = more signal.
A short description of assay [2]: binders from COS7 lysate, DM2A8 probe, primary screen, torsin A project, cell lysate, small-molecule microarray, fluorescence 635/667 (AID 1065). The conditions noted are these: higher = more signal, COS7 lysate expressing mutant human TOR1A.
The nature of assay [3]: binders of probe aFGF2 on microarray, primary screen, stem cell growth factor project, biochemical, small-molecule microarray, fluorescence 635/667 (AID 1067).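 Also: measures binding of biotinylated aFGF2 protein to printed compounds on slides; z-score merges feature fluorescence and signal-to-noise across triplicate slides.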 Particulars: higher = more signal.
Assay [4] in a line: binders of probe aFGF10 on microarray, primary screen, stem cell growth factor project, biochemical, small-molecule microarray, fluorescence 635/667 (AID 1071).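 Also: score merges 667 nm spot intensity and signal to noise from triplicate slides.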 Particulars: higher = more signal.
Assay [5] has as its target Neurogenic locus notch homolog protein 2 (Homo sapiens) (UniProt Q04721). The experiment in a line: Notch2 binders on small-molecule microarrays, primary screen, biochemical, small-molecule microarray, 635 nm fluorescence, stem cell growth factors (AID 1073). The conditions noted are these: Notch2 binding, higher = more signal.
Assay [6] concerns the target Pro-neuregulin-1, membrane-bound isoform (Homo sapiens) (UniProt Q02297). Put plainly: NRG1 binders on small-molecule microarrays, primary screen, psychiatric disease protein project, biochemical, small-molecule microarray, fluorescence 635/667 (AID 1075).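 Also: score combines 667 nm spot fluorescence with signal to noise.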 Particulars: NRG1 binding, 635 nm fluorescence, higher = more signal.
The test system of assay [7] is Neuregulin-1 EGF-like domain. Put plainly: binders of neuregulin-1 EGF-like domain, primary screen, biochemical, small-molecule microarray, 635 nm fluorescence (AID 1081).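 Also: binding of the protein to compounds printed on small-molecule microarray slides.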 Particulars: small-molecule microarray binding, higher = more signal.
The nature of assay [8]: FRG1 promoter luciferase signal modulators, primary screen, FRG1 inhibition for FSHD, cell-based, C2C12 myotubes, firefly/Renilla luciferase, luminescence (AID 1084). Particulars: higher = more signal, called active from +8 up or from −8 down.
Assay [9] is described as follows: binders of probe aFST on microarray, primary screen, stem cell growth factor project, biochemical, small-molecule microarray, fluorescence 635/667 (AID 1086).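 Also: score merges 667 nm fluorescence with signal-to-noise of each printed compound spot.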 The conditions noted are these: higher = more signal.
A short description of assay [10]: binders of probe aHhip on microarray, primary screen, stem cell growth factor project, biochemical, small-molecule microarray, fluorescence 635/667 (AID 1087).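 Also: score merges spot fluorescence at 667nm with spot signal to noise ratio.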 The conditions noted are these: higher = more signal.

The source made the active and inactive calls.

Chain of Neurogenic locus notch homolog protein 2 (Homo sapiens) (Q04721 whole entry, looked up, canonical isoform): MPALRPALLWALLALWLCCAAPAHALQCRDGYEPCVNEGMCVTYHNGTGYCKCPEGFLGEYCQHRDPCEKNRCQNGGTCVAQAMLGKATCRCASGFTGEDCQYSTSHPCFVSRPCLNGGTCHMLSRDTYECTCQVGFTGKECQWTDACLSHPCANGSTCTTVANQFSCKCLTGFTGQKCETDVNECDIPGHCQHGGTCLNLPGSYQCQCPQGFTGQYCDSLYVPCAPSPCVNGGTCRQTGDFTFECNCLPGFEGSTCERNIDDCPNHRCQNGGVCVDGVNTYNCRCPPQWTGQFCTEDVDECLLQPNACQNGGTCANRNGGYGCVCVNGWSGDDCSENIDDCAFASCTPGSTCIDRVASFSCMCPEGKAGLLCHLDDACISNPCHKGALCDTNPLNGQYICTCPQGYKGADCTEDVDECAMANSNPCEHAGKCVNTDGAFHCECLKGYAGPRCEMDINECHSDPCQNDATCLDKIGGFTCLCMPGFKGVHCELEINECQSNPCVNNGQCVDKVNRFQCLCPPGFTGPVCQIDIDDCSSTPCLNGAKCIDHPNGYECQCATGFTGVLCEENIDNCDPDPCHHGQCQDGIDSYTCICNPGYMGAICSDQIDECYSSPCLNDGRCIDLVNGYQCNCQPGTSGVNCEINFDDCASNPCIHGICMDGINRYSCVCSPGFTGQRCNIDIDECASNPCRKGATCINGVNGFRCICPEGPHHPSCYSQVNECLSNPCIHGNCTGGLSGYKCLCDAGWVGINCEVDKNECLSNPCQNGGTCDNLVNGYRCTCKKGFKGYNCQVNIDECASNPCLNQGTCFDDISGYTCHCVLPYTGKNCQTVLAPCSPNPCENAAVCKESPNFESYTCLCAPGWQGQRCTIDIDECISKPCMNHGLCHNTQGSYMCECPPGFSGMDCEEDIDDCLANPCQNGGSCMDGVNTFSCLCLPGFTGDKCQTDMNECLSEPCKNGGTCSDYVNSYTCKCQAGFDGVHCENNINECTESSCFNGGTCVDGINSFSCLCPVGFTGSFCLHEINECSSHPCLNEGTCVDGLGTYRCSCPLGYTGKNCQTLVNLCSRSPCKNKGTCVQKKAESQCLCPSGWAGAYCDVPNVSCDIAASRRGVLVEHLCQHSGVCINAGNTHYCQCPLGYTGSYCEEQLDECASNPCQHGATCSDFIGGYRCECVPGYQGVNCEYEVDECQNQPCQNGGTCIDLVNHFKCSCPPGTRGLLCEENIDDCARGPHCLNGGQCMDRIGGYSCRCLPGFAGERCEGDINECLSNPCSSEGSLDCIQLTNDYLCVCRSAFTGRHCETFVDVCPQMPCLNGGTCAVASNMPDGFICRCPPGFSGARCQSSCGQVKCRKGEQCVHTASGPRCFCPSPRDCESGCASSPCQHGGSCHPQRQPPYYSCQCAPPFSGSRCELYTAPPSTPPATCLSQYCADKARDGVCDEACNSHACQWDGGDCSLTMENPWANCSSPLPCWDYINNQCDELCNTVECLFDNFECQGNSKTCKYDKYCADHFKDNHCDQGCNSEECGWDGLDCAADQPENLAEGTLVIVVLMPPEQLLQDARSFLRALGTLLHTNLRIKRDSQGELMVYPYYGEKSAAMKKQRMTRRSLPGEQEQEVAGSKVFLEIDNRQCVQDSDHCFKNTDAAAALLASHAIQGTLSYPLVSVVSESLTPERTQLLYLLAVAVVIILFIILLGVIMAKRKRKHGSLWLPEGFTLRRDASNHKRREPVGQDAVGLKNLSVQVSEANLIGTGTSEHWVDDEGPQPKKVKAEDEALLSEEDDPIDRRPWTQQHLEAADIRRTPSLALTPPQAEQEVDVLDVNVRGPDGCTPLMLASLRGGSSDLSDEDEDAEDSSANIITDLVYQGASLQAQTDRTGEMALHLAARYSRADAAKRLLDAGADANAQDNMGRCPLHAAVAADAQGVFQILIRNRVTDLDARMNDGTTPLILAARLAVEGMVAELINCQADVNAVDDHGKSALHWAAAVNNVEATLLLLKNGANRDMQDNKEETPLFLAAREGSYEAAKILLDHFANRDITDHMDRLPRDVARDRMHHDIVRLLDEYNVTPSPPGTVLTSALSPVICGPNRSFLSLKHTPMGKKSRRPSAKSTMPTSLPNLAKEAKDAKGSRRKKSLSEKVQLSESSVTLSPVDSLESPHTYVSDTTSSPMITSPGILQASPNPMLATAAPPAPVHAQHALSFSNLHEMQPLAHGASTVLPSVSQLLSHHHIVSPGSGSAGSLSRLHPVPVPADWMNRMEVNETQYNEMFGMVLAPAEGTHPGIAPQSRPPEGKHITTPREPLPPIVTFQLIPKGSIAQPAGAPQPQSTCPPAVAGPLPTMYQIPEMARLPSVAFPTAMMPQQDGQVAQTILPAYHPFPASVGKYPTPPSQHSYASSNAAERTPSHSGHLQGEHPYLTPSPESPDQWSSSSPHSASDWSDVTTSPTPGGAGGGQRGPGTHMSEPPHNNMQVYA
Chain of Pro-neuregulin-1, membrane-bound isoform (Homo sapiens) (Q02297 whole entry, looked up, the tested form may be a part, canonical isoform): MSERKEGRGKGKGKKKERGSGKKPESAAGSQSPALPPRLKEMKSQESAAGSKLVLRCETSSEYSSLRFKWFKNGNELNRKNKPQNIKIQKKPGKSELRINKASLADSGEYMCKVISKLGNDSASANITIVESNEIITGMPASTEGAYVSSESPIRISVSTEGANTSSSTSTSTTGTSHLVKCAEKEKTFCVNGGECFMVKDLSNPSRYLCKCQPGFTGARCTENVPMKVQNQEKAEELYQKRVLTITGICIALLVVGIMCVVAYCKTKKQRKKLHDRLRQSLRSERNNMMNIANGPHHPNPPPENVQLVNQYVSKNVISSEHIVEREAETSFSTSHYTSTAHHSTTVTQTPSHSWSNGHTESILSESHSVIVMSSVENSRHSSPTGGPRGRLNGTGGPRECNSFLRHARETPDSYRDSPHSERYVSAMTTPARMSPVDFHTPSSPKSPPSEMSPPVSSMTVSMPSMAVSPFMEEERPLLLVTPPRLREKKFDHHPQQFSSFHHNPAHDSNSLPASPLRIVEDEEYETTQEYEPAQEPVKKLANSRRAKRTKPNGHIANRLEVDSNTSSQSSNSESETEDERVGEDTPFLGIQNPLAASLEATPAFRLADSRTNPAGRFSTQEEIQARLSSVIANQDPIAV

`COC(=O)c1c2oc(c1C(=O)OC)C(=O)N[C@H](Cc1ccccc1)Cn1cc(nn1)C1(CCCCC1)NC(=O)N[C@H](CO)CC2`: the composite z-score is -0.194 in assay [1]; 0.112 in assay [2]; -0.0561 in [3]; 0.399 in assay [4]; -0.0222 in [5]; 0.657 in assay [6]. Also, the composite z-score in [7] was 0.647; in assay [9], -0.259; in assay [10], -0.0102. Moreover, the z-score in [8] is -1.12 (inactive).
In the case of `CCCCC(=C=CC[C@H](O)c1cccc(OCCO)c1)C[C@H](O)c1cc(Cl)cc(Cl)c1O`, the composite z-score is -0.288 in assay [1]; -0.027 in [2]; -0.0376 in [3]; 0.526 in assay [4]; -0.107 in [5]; 0.665 in assay [6]. The values for the composite z-score in assay [7], in assay [9] and in [10] were 0.616, 0.137 and -0.197, respectively. The z-score in [8] was -1.64 (inactive).
For the compound `CC(C)(C)OC(=O)CC[C@@]1(C(=O)N2CCOCC2)N=C(c2ccc(OCCCO)cc2)O[C@@H]1c1ccccc1CN=[N+]=[N-]`, the composite z-score is 0.12 in assay [1]; 0.161 in assay [2]; 0.254 in assay [3]; 0.674 in assay [4]; 1.1 in [5]; 1.88 in assay [6]. For the same compound, the composite z-score worked out at 1.31 in assay [7], 0.694 in assay [9] and 0.186 in assay [10]. In addition, the z-score in assay [8] was 3.86 (inactive).
Consider `CC[C@H]1C2=C3C(CC[C@H]4C(OCc5ccc(F)cc5C(F)(F)F)OC[C@](C)([C@@H]34)N(C(=O)OC(C)(C)C)C2)C(COC(C)=O)C1COC(C)=O` (stereo not given in full), for which the composite z-score in [1] was -0.187; in [2] it was -0.25; in [3], 0.0311; in assay [4] it was 0.54; in assay [5], 1.54; in [6], 1. Moreover, the results for the composite z-score in assay [7], in assay [9] and in [10] were 1.2, 1.43 and 0.104, respectively. The z-score in assay [8] is 1.48 (inactive).
For `CC(C)(C)OC(=O)CC[C@@]1(C(N)=O)N=C(c2ccc(OCCCO)cc2)O[C@@H]1c1ccccc1CN=[N+]=[N-]`, the composite z-score in assay [1] came to 0.389; in assay [2] it was 0.87; in assay [3] it was 0.153; in assay [4], 0.712; in assay [5], 1.57; in assay [6] it was 1.28. For the same compound, the composite z-score in assay [7] stood at 1.44; in assay [9], 1.47; in assay [10], 0.452. Moreover, the z-score in assay [8] is 4.09 (inactive).
Consider `[N-]=[N+]=NCc1ccccc1C[C@@]1(C(=O)NCCN2CCOCC2)N=C(c2ccc(OCCCO)cc2)O[C@@H]1c1ccccc1`, for which the composite z-score in assay [1] was -0.0252; in assay [2], -0.539; in [3], -0.0514; in assay [4] it was 0.246; in assay [5], 0.266; in assay [6], 1.12. Besides, the values for the composite z-score in assay [7], in [9] and in assay [10] were 1.28, 0.804 and -0.0994, respectively. In addition, the z-score in assay [8] is -3.05 (inactive).
With `CN1C(=O)C2CC=C(C3=CCO[C@@H]3[C@H]3CCCN3S(=O)(=O)c3ccccc3[N+](=O)[O-])CC2C1=O` (stereo not given in full), the composite z-score was 0.895 in [1]; -0.216 in assay [2]; -0.166 in assay [3]; 0.114 in [4]; -0.456 in [5]; 0.789 in assay [6]. Moreover, the composite z-score was -0.132 in assay [7], 0.0699 in assay [9] and 0.0373 in assay [10]. In addition, the z-score in [8] is -0.869 (inactive).
In the case of `COc1ccc([Si](C)(C)[C@H]2[C@H](CC(=O)N3CCC[C@H]3CO)O[C@@]3(C(=O)N(C)c4ccccc43)[C@@H]2C)cc1`, the composite z-score in assay [1] is 0.735; in assay [2], 0.384; in assay [3] it was -0.0375; in assay [4], -0.0959; in assay [5], -0.711; in [6], 0.63. Further, the composite z-score was 1.4 in [7], 0.324 in [9] and 0.394 in [10]. Moreover, the z-score in assay [8] is -0.0568 (inactive).
For the compound `COCCCNC(=O)[C@@]1(Cc2ccccc2I)c2ccccc2C(=O)N(C2CCCCC2)[C@H]1c1ccc(CO)cc1`, the composite z-score in assay [1] is -0.101; in [2], 0.346; in assay [3] it was -0.0064; in assay [4], 0.527; in [5], 0.452; in assay [6] it was 0.857. In addition, the figures for the composite z-score in [7], in [9] and in assay [10] were 1.35, -0.729 and -0.0994, respectively. Also, the z-score in assay [8] was -4.02 (inactive).
For `C=CC[C@]1(C(N)=O)N=C(c2ccc(OCCCO)cc2)O[C@H]1c1ccccc1N=[N+]=[N-]`, the composite z-score in [1] was 0.951; in assay [2], -0.385; in assay [3] it was 0.087; in assay [4], 0.672; in [5] it was 0.737; in assay [6], 1.8. Besides, the composite z-score in assay [7] is 1.06; in assay [9] it was 1.69; in [10], -0.306. Also, the z-score in assay [8] was 2.63 (inactive).
For the compound `Cc1ccc(N2C(=O)c3ccccc3[C@@H](C(=O)NCCN3CCOCC3)[C@@H]2c2ccc(CO)cc2)nc1`, the composite z-score in assay [1] was 1.02; in assay [2], -1.48; in assay [3] it was -0.116; in [4], -0.319; in [5] it was -1.34; in assay [6], 0.209. Besides, the results for the composite z-score in [7], in assay [9] and in assay [10] were -0.297, -0.58 and -0.249, respectively. In addition, the z-score in assay [8] is 0.169 (inactive).
In the case of `CN1C(=O)C2C=CC(C(O)c3ccc(I)cc3)N(N(c3ccccc3)c3ccccc3)C2C1=O` (stereo not given), the composite z-score in [1] is 0.75; in [2], -0.272; in [3] it was -0.0507; in assay [4], -0.454; in assay [5], 0.333; in assay [6] it was 0.495. Moreover, the composite z-score was -0.0493 in assay [7], 0.428 in assay [9] and -0.176 in [10]. The z-score in assay [8] was 0.586 (inactive).
As for `COc1cc2c(cc1O)C(C)N(Cc1sc3ccccc3c1Cl)CC2` (stereo not given), the composite z-score in [1] is 0.208; in assay [2] it was -1.01; in assay [3], -0.17; in assay [4] it was -0.563; in assay [5] it was -0.246; in assay [6], 0.717. The values for the composite z-score in assay [7], in [9] and in assay [10] were 0.343, -0.133 and -0.0994, respectively. The z-score in assay [8] is 0.541 (inactive).
